Assay outcomes from PubChem BioAssay.
Sampled rows, rich in hits. Any-hit rate of the full collection: about 3%.
D3 antag: blocks the human D3 dopamine receptor. P35462. D3R cells, DiscoveRx beta-arrestin luminescence, antagonist mode; hits give low values. max response, negative = inhibition, %. 2.5% of 360,000 active; in the data active means max response below about -50%; inconclusive means no clear call, values can overlap the other calls; further: on the % scale 0 is the no-effect control and ±100 the full control effect
Target sequence (P35462 whole entry, looked up): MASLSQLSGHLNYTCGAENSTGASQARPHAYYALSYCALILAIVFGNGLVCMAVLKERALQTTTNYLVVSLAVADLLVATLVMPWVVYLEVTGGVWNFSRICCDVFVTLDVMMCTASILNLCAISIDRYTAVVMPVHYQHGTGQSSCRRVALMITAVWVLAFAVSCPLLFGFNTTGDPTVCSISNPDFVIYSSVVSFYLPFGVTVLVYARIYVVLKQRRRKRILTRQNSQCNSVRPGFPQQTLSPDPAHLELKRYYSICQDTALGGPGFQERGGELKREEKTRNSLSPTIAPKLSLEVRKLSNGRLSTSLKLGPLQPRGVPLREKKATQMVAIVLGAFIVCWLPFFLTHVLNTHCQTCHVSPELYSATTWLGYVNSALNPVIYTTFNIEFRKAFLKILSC
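Cells plated overnight at 1500 cells/well, then exposed to library compounds with dopamine controls for 90 minutes at 37 degrees C. DiscoveRx reagent added for 30–60 minutes at room temperature; luminescence read, quantitative HTS format.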
GRP78 ERSR act: inducers of ER stress response in human glioma cells. U87-MG GRP78 promoter luciferase reporter, 16 h. Potency, µM, without a hit: at the highest dose activation, hits mostly activators. 0.02% of 420,000 active. AID 602332; further: potency means the concentration at half of the fitted maximal effect; series mostly up to about 76 µM; % of control where 0% means no effect; nearly all actives have a fitted effect of over 35% in size
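Stably transfected U87-MG glioma cells carrying a GRP78-based luciferase sensor; 16 h compound incubation. Luminescence end-point read 10 min after Bright-Glo addition at room temperature.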
Nrf2 ARE act: activators of Nrf2 (ARE) signaling | 0.31% of 410,000 active | AREc32 ARE-luciferase reporter (MCF7-derived line), luminescence, 24 h | Potency, µM (series often up to 46.1 µM), inactives show top-dose activation, actives largely listed as activators; further: potency means the concentration at half of the fitted maximal effect; % of control where 0% means no effect; nearly all actives have a fitted effect of over 65% in size
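Each well held 1000 AREc32 cells, which were incubated with compound for 24 hr at 37 deg C after overnight attachment, and ARE reporter activity was quantified by firefly luciferase luminescence.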
DRD3 agonist: D3 dopamine receptor (human) agonism | P35462 | D3R DiscoveRx beta-arrestin cells, luminescence, 90 min | max activation, % | 0.58% of 410,000 active; in the data active means max activation above about 30%; further: 0% is about no effect
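Agonist mode: compounds and dopamine controls were applied to plated cells for 90 min at 37 degrees C after an overnight attachment at 1500 cells/well. Luminescent read-out followed 30 - 60 minutes at room temperature with DiscoveRx detection reagent.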
* hit, by the source's call; ? = inconclusive; · = no result shown. Unless noted, the call rests on the fitted dose curve; in most records, active means well fitted curve in the direction sought with a large enough effect; inconclusive means small, poorly fitted or top-dose-only effect, or another doubt; inactive means no such curve, though single readings can be large; an effect the other way counts as inactive or inconclusive.

SMILES	D3 antag	GRP78 ERSR act	Nrf2 ARE act	DRD3 agonist
COc1cc2c(cc1OC)C1(CCCC1)CNC2c1cccc([N+](=O)[O-])c1 (configuration not stated)	-77.4*	-7.8%	-0.1%	-34.9
O=C(CN1Cc2ccccc2OC(c2ccsc2)C1)NCc1ccc2c(c1)OCO2 (configuration not stated)	·	-3.6%	·	·
O=c1[nH]ncc(N/N=C\c2cccs2)c1Cl	-2.6	6.6%	4.47µM*	-3.2
Cc1ccc(S(=O)(=O)N[C@H](CNCc2ccccc2)C(C)C)cc1	-90.6*	·	·	-16.6
Cc1cc(C)c(C(=O)CN2C(=O)NC3(CCC(C)CC3)C2=O)cc1C (configuration not stated)	-6.1	0.3%	-0.5%	-1.9
COc1cccc2c1cc1c(=O)n(CC(=O)N3CCN(c4ccc(F)cc4)CC3)nc(C)n12	·	-3.8%	0.0%	15.1
CC1=CC2=C(OC1N(C)C)c1cccc3cccc(c13)C2=O (configuration not stated)	-51.6*	-0.5%	?	-10.6
CCN(CC)c1ccc(NC2=C(Cl)C(=O)c3ccccc3C2=O)cc1	-82.2*	-13.5%	?	-27.6
CN(CC(=O)Nc1ccc(Cl)c(Cl)c1)CC(=O)N1CCCCCC1	16.0	-5.4%	1.1%	0.7
OC(COc1ccc(CNCc2cccnc2)cc1)CN1CCc2ccccc2C1 (configuration not stated)	-103.3*	-2.6%	0.0%	3.6
CCOc1cc(/C=C2\CCCC(C(=O)C(F)(F)F)=C2O)ccc1O	-52.2*	13.2%	?	-25.2
CCCCCCCCN1[C@@H](CC(C)=O)c2ccc(/C=C/C(C)=O)cc2S1(=O)=O	·	-11.4%	·	·
COc1ccc(-c2cc(C3CCN(c4cc(Cl)nc(N)n4)CC3)[nH]n2)cc1	20.6	-0.3%	-0.4%	37.5*
CCc1ccc(NC(=O)CC2C(=O)N(c3ccc(OC)cc3)C(=O)N2Cc2cccs2)cc1 (configuration not stated)	·	-3.0%	0.2%	25.8
CCCOc1ccc(NC(=O)CNC(=O)c2cc(OC)cc(OC)c2)cc1OCCC	-57.7*	-1.8%	-0.2%	-19.5
CC(=O)OCC(=O)[C@@]1(O)[C@H](C)C[C@H]2C3C[C@H](F)C4=CC(=O)C=CC4(C)C3[C@@H](O)CC21C (some centres not stated)	·	-1.9%	·	·
CC1CCN(c2ccc3c(c2)S(=O)(=O)c2cccc(C(=O)NC[C@@H]4CCCO4)c2C3=O)CC1	107.8	11.5%	0.2%	31.3*
Cc1ccc2c(c1)C(N1CCCC1=O)CC(c1ccco1)N2 (configuration not stated)	-17.1	-0.7%	11.2µM*	-1.6
CC1CCN(c2ccc3c(c2)S(=O)(=O)c2cccc(C(=O)NC4CC4)c2C3=O)CC1	50.2	2.6%	3.1%	52.1*
C[C@@H]1OC(O[C@H]2[C@H](Oc3cc(O)c4c(=O)c(O)c(-c5ccc(O)cc5)oc4c3)O[C@H](CO)[C@@H](O)[C@@H]2O)[C@H](O)[C@H](O)[C@H]1O (some centres not stated)	·	-7.8%	·	·
COC(=O)c1cc(COc2ccc3ccc(=O)oc3c2)c(C)o1	-67.7*	0.2%	4.9%	-5.4
CCc1ccc2[nH]c(O)c(N=NC3=NC(=O)CS3)c2c1	-5.7	-2.7%	-0.8%	-4.5
CCc1ccc(NC(=O)c2cc3c([nH]c2=O)CC(C)(C)CC3=O)cc1	·	-0.4%	1.6%	-8.4
CN(C)c1cc(C(F)(F)F)nc(-c2ccccn2)n1	-13.8	1.2%	0.1%	-2.0
O=C(O)c1ccc(C2CCCCC2)cn1	-94.7*	-1.7%	-0.1%	-9.0
SMILES	D3 antag	GRP78 ERSR act	Nrf2 ARE act	DRD3 agonist
O=C1CN2C(=Nc3ccc(Br)cc3C2c2ccccc2)CCN1 (configuration not stated)	0.0	-3.1%	5.1%	-1.7
CCC1Nc2ncnc(N3CCN(c4ccccc4)CC3)c2N(Cc2ccccc2)C1=O (configuration not stated)	-142.4*	-1.7%	1.1%	-59.9
O=C(NCCCN1CCOCC1)c1cccc(S(=O)(=O)N2CCc3ccccc3C2)c1	-56.7*	-5.0%	1.9%	-16.7
COc1cccc(NC(=O)c2ccc(CN3CCN(c4ccccc4)CC3)cc2)c1	-17.6	3.6%	2.1%	3.3
CC[n+]1ccc(C)c2cc(S(=O)C(F)(F)F)ccc21 (configuration not stated)	?	-1.4%	-0.1%	-8.3
CC(O)[C@H]1CC[C@H]2[C@@H]3CC[C@@H]4C[C@@H](O)CC[C@]4(C)[C@H]3CC[C@]12C (some centres not stated)	·	·	·	12.7
O=C(NCCN1CCC(n2c(=O)[nH]c3ccccc32)CC1)c1ccc(Cl)c(Cl)c1	-85.1*	·	11.0%	-15.1
Cc1c(Cl)cccc1NC(=O)CN1C(=O)COc2ccc(S(=O)(=O)N3CCOCC3)cc21	·	-1.2%	-0.2%	8.2
COc1cnc(-c2ccccn2)nc1Sc1ccc(Cl)cc1	-99.2*	-1.7%	3.3%	-2.2
O=C(c1ccccc1)C(I)(I)N1CCOCC1	·	-1.9%	·	·
CCCOc1ccc(CNC(=O)CCCn2nc(C)c3sc4ccccc4c3c2=O)cc1	·	-5.0%	-0.3%	-1.0
COc1ccc(C[C@H]2CN3C(=NC[C@@H]3C(C)C)N2CCNC(=O)CCC2CCCCC2)cc1	?	-7.8%	-2.6%	-63.6
Cc1ccccc1NC(=O)c1nc(S(=O)(=O)Cc2ccccc2F)ncc1Cl	·	-10.8%	·	·
Cc1cc2c(c(-c3cnccn3)c1)OC(CNC(=O)c1cc(Cl)ccc1F)C2 (configuration not stated)	·	-2.0%	·	·
O=C(c1ccc(Cl)c(S(=O)(=O)NCc2ccccc2)c1)N1CCN(c2ccccn2)CC1	-70.7*	-4.2%	-0.9%	15.5
COc1cnc(-c2ccccn2)nc1Oc1ccccc1	-1.5	5.4%	0.0%	-8.1
O=C1C=CC(=O)N1c1ccccc1N1C(=O)C=CC1=O	-113.0*	-14.0%	?	-37.8
O=[N+]([O-])c1ccccc1S(=O)(=O)N1CCN(C2CCCC2)CC1	-59.0*	-2.8%	2.3%	-26.8
O=C(NCCN1CCC(n2c(=O)[nH]c3ccccc32)CC1)c1c(F)cccc1F	-92.4*	·	0.0%	-12.4
Cc1nc2c(c(C)nn2-c2ccccc2)c(C)c1CCC(=O)Nc1ccc(F)cc1	·	-1.8%	-1.0%	43.8*
O=C(CCN1C(=O)c2ccccc2C1=O)N1CCCCCC1	-50.6*	-1.2%	0.6%	-2.6
COc1cc(/C=C/CN2CCC(Oc3ccc(C(=O)N4CCCC4)cc3)CC2)ccc1O	-6.6	-2.1%	1.9%	-10.7
O/N=C(/C[n+]1csc2ccccc21)c1ccccc1	·	0.7%	·	·
CC(C)(C)c1nnc(NS(=O)(=O)c2ccccc2)s1	·	-4.4%	·	-13.0
COc1cc(OC)cc(C(=O)Oc2c(CN3CCOCC3)cc(Cl)c3cccnc23)c1	-63.8*	-1.9%	?	-21.9
Cc1cn([C@@H](CCCCNC(=O)OC(C)(C)C)C(=O)NCCCCCCCCCCC(=O)N2CCN(C(=O)OC(C)(C)C)CC2)nn1	89.0	-7.6%	-1.3%	66.4*
CCCCC/C(C=O)=C/c1ccccc1	·	-2.4%	·	·
O=C(c1ccco1)N1CCCC(N2CCN(c3cccc(C(F)(F)F)c3)CC2)C1 (configuration not stated)	-65.5*	0.5%	-0.2%	-18.4
N#C/C(=C\c1ccc(N2CCOCC2)o1)c1ccccc1	-29.6	11.1%	14.1µM*	-17.9
